# Measured values published in PubChem BioAssay (EPA / NIEHS).
# Inconclusive results are not listed. Activity calls are given as the source filed them. Rule for the calls: active = hit-call score of the fitted dose curve at least 0.9, where 1 is the maximum; inconclusive = response in the unintended direction; inactive = score below 0.9.
# Tests used:
# [1] = target: rat Gamma-Aminobutyric Acid Type B Receptor (GABBR), Gabbr1 (gene 81657) (UniProt Q9Z0U4); experiment: NVS_GPCR_rGABBR: NovaScreen (NVS) G Protein-Coupled Receptor Assay for rat Gamma-Aminobutyric Acid Type B Receptor (GABBR) (AID 2283301)
# Outline: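 Rat cortical membrane preparation, competitive radioligand binding for 1 h with filtration and scintillation readout. Actives from duplicate single-point 25 uM screening proceeded to concentration series with 50 uM top concentration.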
# [2] = target: rat Neurokinin-1 Receptor (NK1), Tacr1 (gene 24807) (UniProt P14600); experiment: NVS_GPCR_rNK1: NovaScreen (NVS) G Protein-Coupled Receptor Assay for rat Neurokinin-1 Receptor (NK1) (AID 2283309)
# Outline: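 Competitive radioligand binding to NK1 in rat submaxillary membranes, 1 h incubation, filtration and scintillation read-out. Compounds first screened at 25 uM in duplicate, then concentration-response for actives; signal loss relative to DMSO.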
# [3] = target: human Constitutive Androstane Receptor (CAR), NR1I3 (gene 9970) (UniProt Q14994); experiment: NVS_NR_hCAR_Agonist: NovaScreen (NVS) Nuclear Receptor Binding Assay for human Constitutive Androstane Receptor Agonism (CAR) (AID 2283328)
# Outline: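 Actives from a 25 uM duplicate screen were retested in singleton concentration series to 50 uM max. Biochemical TR-FRET assay on extracted CAR protein measured 1 h post-dose, with signal increase over DMSO control.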
# [4] = target: Metabotropic glutamate receptor 1 (Rattus norvegicus) (UniProt P23385); experiment: NVS_GPCR_rmMGluR1: NovaScreen (NVS) G Protein-Coupled Receptor Assay for rat Glutamate Metabotropic Receptor 1 (MGluR1) (AID 2283305)
# Outline: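 Binding to native receptor from rat cerebellum extract, measured as displacement of a radioligand (scintillation counting, filter separation) after 1 hour. Compounds tested at 25 uM in duplicate, then titrated to a 50 uM maximum.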
# [5] = target: rat Vasopressin 1 Receptor (V1), Avpr1a (gene 25107) (UniProt P30560); experiment: NVS_GPCR_rV1: NovaScreen (NVS) G Protein-Coupled Receptor Assay for rat Vasopressin 1 Receptor (V1) (AID 2283316)
# Outline: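 Concentration-response up to 50 uM for chemicals passing a threshold such as 30% inhibition in an initial duplicate 25 uM screen. Displacement of radioligand from rat liver membranes measured after 1.5 h by filtration and scintillation.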
# [6] = target: Sodium channel protein type 1 subunit alpha (Rattus norvegicus) (UniProt P04774); experiment: NVS_IC_rNaCh_site2: NovaScreen (NVS) Ion Channel Assay for rat Sodium Channel, Site 2 (NaCh) (AID 2283322);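 note: hit means loss of radioligand binding signal relative to DMSO so AC50 marks displacement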
# Outline: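 Initial duplicate single-point testing at 25 uM, followed by concentration-response runs for actives. Binding of radioligand to rat forebrain membranes quantified after 1 h via filter-based radiodetection.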
# [7] = target: rat Thyrotropin Releasing Hormone Receptor (TRH), Trhr (gene 25570) (UniProt Q01717); experiment: NVS_GPCR_rTRH: NovaScreen (NVS) G Protein-Coupled Receptor Assay for rat Thyrotropin Releasing Hormone Receptor (TRH) (AID 2283329);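 note: hit means lower bound tracer signal versus DMSO baseline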
# Outline: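 Cell-free radioligand binding on rat forebrain membranes; bound tracer measured by filter-based scintillation counting 4 hours after dosing. Loss of signal versus DMSO baseline indicates displacement; primary screen at 25 uM in duplicate, actives then run in concentration series.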
# [8] = target: Adra2b (gene 24174) (UniProt P19328); experiment: NVS_GPCR_rmAdra2B: NovaScreen (NVS) G Protein-Coupled Receptor Assay for hybird cells Adrenergic, Alpha 2B Receptor (Adra2B) (AID 2283306)
# Outline: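 Compounds screened first at 25 uM in duplicate, with actives followed up in concentration-response; specific radioligand displacement from hybrid neuroglioma/blastoma cell membrane preparations measured by filter scintillation counting after 1 h, normalized to DMSO.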
# [9] = target: rat Glutamate, NMDA Agonist Site (GluNMDA), Grin1 (gene 24408) (UniProt P35439); experiment: NVS_LGIC_rGluNMDA_Agonist: NovaScreen (NVS) Ligand-Gated Ion Channel Assay for rat Glutamate, NMDA Agonist Site (GluNMDA) (AID 2283327)
# Outline: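 Radioligand displacement at the agonist site on rat forebrain membrane preparations, read by filter scintillation after 1 h. Chemicals were first run at 25 uM in duplicate; those passing threshold were titrated to a 50 uM maximum.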
# [10] = target: rat Somatostatin Receptor (SST), Sstr1 (gene 25033) (UniProt P28646); experiment: NVS_GPCR_rSST: NovaScreen (NVS) G Protein-Coupled Receptor Assay for rat Somatostatin Receptor (SST) (AID 2283314)
# Outline: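 Single-concentration duplicate screen (25 uM), then concentration-response up to 50 uM for chemicals passing a threshold such as 30% inhibition. Membranes came from rat forebrain. Binding was measured 1 h post-dose by filter radiodetection and scintillation, relative to DMSO.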
# [11] = target: rat Glutamate, AMPA Site (AMPA), Gria1 (gene 50592) (UniProt P19490); experiment: NVS_LGIC_rAMPA: NovaScreen (NVS) Ligand-Gated Ion Channel Assay for rat Glutamate, AMPA Site (AMPA) (AID 2283324)
# Outline: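 Screening at 25 uM in duplicate preceded concentration series reaching 50 uM for qualifying compounds. Radioligand displacement on rat forebrain membranes, 1 h, filter-based scintillation readout; reduced binding relative to DMSO.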
# [12] = target: rat Opioid Receptor, Non-selective Sodium (Na+) Binding, Oprm1 (gene 25601) (UniProt P33535); experiment: NVS_GPCR_rOpiate_NonSelectiveNa: NovaScreen (NVS) G Protein-Coupled Receptor Assay for rat Opioid Receptor, Non-selective Sodium (Na+) Binding (AID 2283311)
# Outline: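 Filtration radioligand binding on rat forebrain membrane preparations, read 1.5 h after dosing. Single-concentration 25 µM primary screen in duplicate, followed by singleton concentration series to 50 µM max for actives; DMSO baseline.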
# [13] = target: rat Opioid Receptor, Non-selective Binding, Oprm1 (gene 25601) (UniProt P33535); experiment: NVS_GPCR_rOpiate_NonSelective: NovaScreen (NVS) G Protein-Coupled Receptor Assay for rat Opioid Receptor, Non-selective Binding (AID 2283318)
# Outline: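 Filter-based radioligand displacement using rat forebrain membrane preparations, measured 1.5 h post-dosing. Single-concentration duplicate screen at 25 uM, follow-up in concentration series; activity taken as signal loss relative to DMSO.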
# [14] = target: bovine Gamma-Aminobutyric Acid Type A Receptor BDZ, alpha 5 site (GABARa5), GABRA5 (gene 523515) (UniProt Q08E50); experiment: NVS_LGIC_bGABARa5: NovaScreen (NVS) Ligand-Gated Ion Channel Assay for bovine Gamma-Aminobutyric Acid Type A Receptor BDZ, alpha 5 site (GABARa5) (AID 2283323)
# Outline: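 Tested first in duplicate at a single 25 uM, with hits re-run in concentration series to a 50 uM maximum. Bovine hippocampal membranes; specific radioligand displacement measured by filter scintillation counting 1 hr post-dose.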
# [15] = target: rat Histamine Receptor (H3), Hrh3 (gene 85268) (UniProt Q9QYN8); experiment: NVS_GPCR_rH3: NovaScreen (NVS) G Protein-Coupled Receptor Assay for rat Histamine Receptor (H3) (AID 2283303)
# Outline: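 Filter-binding radioligand competition on rat forebrain membranes, 1 h incubation; compounds screened at 25 µM in duplicate and followed in concentration series to 50 µM, loss of bound signal vs DMSO.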
# [16] = target: rat Neonicotinoid receptor (NNR), Chrna7 (gene 25302) (UniProt Q05941); experiment: NVS_LGIC_rNNR_BungSens: NovaScreen (NVS) Ligand-Gated Ion Channel Assay for rat Neonicotinoid receptor (NNR) (AID 2283315)
# Outline: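 Rat cortical membrane preparation incubated 2.5 h with tritiated or iodinated radioligand and test chemical. Bound radioactivity was filtered and counted by scintillation, and displacement was analysed against DMSO.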
# Sequence of Adra2b (gene 24174) (P19328 whole entry, looked up): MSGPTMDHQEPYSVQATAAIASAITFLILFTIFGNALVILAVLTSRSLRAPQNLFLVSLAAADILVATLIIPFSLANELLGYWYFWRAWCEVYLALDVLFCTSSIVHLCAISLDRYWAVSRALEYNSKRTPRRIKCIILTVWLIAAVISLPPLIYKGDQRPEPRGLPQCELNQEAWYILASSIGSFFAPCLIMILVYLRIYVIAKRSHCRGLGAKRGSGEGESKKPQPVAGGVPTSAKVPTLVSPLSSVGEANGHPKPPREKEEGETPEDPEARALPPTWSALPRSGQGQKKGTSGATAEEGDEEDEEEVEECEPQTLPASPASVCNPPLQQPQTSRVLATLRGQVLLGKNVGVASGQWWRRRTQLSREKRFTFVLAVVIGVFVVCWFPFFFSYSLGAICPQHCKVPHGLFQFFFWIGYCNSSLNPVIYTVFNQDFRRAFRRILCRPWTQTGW
# Sequence of rat Somatostatin Receptor (SST), Sstr1 (gene 25033) (P28646 whole entry, looked up): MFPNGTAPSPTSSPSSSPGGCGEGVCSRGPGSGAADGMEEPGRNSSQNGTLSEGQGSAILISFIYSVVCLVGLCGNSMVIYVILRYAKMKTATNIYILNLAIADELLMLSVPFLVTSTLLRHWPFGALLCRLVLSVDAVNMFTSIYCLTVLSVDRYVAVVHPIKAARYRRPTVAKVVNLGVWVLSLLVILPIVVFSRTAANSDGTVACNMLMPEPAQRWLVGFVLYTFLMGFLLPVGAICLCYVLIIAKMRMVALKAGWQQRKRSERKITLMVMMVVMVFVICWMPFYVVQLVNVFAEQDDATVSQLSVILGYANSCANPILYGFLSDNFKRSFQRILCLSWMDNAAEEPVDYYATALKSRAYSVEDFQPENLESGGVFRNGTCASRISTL
# Sequence of human Constitutive Androstane Receptor (CAR), NR1I3 (gene 9970) (Q14994 whole entry, looked up): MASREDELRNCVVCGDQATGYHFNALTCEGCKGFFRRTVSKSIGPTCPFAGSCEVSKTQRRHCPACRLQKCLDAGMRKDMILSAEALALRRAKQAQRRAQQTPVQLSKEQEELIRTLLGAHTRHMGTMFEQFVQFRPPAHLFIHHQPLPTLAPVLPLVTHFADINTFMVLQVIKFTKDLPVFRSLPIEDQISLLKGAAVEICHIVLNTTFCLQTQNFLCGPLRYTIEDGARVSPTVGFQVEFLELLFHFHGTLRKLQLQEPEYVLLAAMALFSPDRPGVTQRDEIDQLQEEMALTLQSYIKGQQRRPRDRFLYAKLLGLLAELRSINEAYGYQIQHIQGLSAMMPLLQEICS
# Sequence of rat Neurokinin-1 Receptor (NK1), Tacr1 (gene 24807) (P14600 whole entry, looked up): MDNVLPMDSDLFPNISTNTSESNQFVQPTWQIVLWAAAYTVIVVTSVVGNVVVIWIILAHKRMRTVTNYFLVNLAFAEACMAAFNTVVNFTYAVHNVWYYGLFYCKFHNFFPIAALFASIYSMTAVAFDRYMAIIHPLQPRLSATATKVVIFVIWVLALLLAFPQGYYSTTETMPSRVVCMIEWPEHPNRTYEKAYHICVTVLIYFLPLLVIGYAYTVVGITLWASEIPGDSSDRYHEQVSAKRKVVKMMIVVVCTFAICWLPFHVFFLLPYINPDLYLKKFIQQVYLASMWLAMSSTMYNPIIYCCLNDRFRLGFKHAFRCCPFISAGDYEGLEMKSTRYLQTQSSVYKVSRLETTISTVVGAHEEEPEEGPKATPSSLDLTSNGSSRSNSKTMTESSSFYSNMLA
# Sequence of rat Opioid Receptor, Non-selective Sodium (Na+) Binding, Oprm1 (gene 25601) (P33535 whole entry, looked up): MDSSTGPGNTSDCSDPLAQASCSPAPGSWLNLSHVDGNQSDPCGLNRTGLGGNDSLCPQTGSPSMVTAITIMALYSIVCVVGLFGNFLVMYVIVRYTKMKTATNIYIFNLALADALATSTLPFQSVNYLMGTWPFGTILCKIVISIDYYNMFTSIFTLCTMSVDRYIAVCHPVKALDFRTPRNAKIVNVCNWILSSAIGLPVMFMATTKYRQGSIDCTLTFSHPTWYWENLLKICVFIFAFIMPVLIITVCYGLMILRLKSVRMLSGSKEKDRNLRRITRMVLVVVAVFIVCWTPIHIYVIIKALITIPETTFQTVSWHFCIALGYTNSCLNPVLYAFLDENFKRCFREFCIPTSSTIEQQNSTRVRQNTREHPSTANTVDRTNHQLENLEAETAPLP
# Sequence of rat Opioid Receptor, Non-selective Binding, Oprm1 (gene 25601) (P33535 whole entry, looked up): as above
# Sequence of rat Glutamate, AMPA Site (AMPA), Gria1 (gene 50592) (P19490 whole entry, looked up): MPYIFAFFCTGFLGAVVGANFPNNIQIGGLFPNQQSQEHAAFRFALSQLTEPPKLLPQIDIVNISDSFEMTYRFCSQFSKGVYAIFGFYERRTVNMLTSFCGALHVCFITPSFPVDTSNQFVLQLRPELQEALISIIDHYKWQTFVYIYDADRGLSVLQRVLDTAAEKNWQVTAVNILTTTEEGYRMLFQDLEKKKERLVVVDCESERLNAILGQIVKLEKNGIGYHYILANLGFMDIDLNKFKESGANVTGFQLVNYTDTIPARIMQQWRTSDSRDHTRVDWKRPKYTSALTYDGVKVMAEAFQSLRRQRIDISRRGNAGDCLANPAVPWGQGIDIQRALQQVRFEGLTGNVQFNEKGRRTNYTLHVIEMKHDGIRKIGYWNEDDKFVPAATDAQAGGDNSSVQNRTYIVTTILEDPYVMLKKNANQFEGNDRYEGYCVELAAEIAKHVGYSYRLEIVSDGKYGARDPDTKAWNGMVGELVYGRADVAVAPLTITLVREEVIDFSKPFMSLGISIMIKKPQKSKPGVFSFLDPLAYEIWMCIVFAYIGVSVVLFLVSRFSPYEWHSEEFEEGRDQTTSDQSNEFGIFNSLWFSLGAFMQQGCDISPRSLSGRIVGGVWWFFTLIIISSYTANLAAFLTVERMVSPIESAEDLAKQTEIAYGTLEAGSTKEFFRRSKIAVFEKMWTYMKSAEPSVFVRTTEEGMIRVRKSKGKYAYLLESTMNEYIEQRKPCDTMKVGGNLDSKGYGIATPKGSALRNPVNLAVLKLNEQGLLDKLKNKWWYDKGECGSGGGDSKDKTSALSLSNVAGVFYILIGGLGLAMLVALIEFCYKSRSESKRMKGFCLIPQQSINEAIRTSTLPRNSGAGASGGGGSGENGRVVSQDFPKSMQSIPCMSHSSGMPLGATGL
# Sequence of Metabotropic glutamate receptor 1 (Rattus norvegicus) (P23385 whole entry, looked up): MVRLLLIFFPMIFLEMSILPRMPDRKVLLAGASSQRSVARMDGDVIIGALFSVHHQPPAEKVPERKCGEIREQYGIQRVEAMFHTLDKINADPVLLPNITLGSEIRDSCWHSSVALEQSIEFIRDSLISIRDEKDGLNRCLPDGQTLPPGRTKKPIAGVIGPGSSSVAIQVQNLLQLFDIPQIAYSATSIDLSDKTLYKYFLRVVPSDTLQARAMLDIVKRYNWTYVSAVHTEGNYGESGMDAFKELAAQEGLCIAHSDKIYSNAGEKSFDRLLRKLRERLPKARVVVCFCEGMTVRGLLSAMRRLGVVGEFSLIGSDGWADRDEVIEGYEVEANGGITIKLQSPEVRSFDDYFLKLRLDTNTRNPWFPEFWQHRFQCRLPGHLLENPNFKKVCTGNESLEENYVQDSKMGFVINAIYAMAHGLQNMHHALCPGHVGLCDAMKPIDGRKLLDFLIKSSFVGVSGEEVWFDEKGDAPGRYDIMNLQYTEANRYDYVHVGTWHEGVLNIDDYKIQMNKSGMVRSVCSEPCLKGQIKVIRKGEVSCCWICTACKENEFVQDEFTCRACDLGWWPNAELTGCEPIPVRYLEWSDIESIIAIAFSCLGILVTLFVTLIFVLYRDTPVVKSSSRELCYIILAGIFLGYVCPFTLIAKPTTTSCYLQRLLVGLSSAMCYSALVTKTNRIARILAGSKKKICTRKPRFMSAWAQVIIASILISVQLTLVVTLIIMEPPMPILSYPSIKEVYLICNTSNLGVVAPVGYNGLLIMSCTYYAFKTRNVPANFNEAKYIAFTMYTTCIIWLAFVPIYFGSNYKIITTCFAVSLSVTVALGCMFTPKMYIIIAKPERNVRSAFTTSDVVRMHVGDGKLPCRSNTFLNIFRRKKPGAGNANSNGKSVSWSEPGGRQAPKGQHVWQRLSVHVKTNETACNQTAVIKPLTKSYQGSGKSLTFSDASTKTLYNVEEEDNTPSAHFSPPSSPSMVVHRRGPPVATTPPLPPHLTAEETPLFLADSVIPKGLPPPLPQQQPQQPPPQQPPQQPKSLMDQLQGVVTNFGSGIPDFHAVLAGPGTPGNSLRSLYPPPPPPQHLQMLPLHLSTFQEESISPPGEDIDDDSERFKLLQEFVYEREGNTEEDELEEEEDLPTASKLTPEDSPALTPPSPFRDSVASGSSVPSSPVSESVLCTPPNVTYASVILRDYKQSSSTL
# Sequence of rat Vasopressin 1 Receptor (V1), Avpr1a (gene 25107) (P30560 whole entry, looked up): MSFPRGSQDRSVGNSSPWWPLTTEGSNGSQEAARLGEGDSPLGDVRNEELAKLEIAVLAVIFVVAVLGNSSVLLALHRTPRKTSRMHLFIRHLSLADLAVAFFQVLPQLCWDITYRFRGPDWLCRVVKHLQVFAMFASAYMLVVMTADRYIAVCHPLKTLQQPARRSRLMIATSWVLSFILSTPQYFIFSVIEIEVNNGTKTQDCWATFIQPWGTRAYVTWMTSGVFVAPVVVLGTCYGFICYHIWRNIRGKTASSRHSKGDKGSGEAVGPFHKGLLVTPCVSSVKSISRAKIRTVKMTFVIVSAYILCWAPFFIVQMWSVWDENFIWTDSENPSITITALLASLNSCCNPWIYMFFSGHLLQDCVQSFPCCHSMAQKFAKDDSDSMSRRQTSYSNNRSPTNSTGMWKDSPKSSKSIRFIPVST
compound,measurement,setting,value
COc1ccc2c(c1)c(CC(=O)O)c(C)n2C(=O)c1ccc(Cl)cc1,outcome,[1],inactive
COc1cc(S(=O)(=O)O)c(C)cc1N=Nc1c(O)ccc2cc(S(=O)(=O)O)ccc12,AC50,[2],25 µM (active)
CCCCCCCCCCCCCO,outcome,[3],inactive
COc1ccc(S(=O)(=O)N2C(=O)[C@@](c3ccccc3OC)(N3C[C@H](O)C[C@H]3C(=O)N(C)C)c3cc(Cl)ccc32)c(OC)c1,outcome,[4],inactive
same,AC50,[2],11.3 µM (active)
same,outcome,[5],inactive
same,AC50,[6],39.6 µM (active)
same,AC50,[7],10.4 µM (active)
CCCCC(CC)COC(=O)CC(C(=O)OCC(CC)CCCC)S(=O)(=O)O (stereo unspecified),AC50,[8],22.4 µM (active)
same,outcome,[6],inactive
same,AC50,[9],38.3 µM (active)
CC(C)(C)c1cc(O)c(C(C)(C)C)cc1O,AC50,[10],3.63 µM (active)
same,outcome,[3],inactive
CCOc1ccc2c(c1)C(C)=CC(C)(C)N2,outcome,[11],inactive
CNC(=O)[C@H]1O[C@@H](n2cnc3c(NCc4cc(Cl)ccc4OCc4cc(C)no4)ncnc32)[C@H](O)[C@@H]1N,outcome,[8],inactive
same,AC50,[10],37.9 µM (active)
O=C(N[C@@H](Cc1ccccc1)[C@@H](O)C(=O)N1C[C@@H](O)[C@@H](O)C1)c1cc2cc(Cl)ccc2[nH]1,AC50,[12],19.4 µM (active)
same,AC50,[13],25 µM (active)
same,outcome,[6],inactive
CCCCc1ccc2c(n1)[C@@H](c1ccc(OC)cc1C[C@H](C)C(=O)O)[C@H](C(=O)O)[C@H]2c1ccc2c(c1)OCO2,AC50,[14],27.5 µM (active)
CC(C)c1ccc(C(=O)N=C(N)N)cc1S(C)(=O)=O,AC50,[13],5.07 µM (active)
same,AC50,[6],34 µM (active)
Cc1c(C(=O)O)c(O)cc2c1C(=O)c1c(O)c([C@@H]3O[C@H](CO)[C@@H](O)[C@H](O)[C@H]3O)c(O)c(O)c1C2=O,outcome,[6],inactive
Nc1ccccc1N,outcome,[2],inactive
CNCc1cc(F)ccc1Oc1ccc(Cl)c(Cl)c1,outcome,[15],inactive
same,AC50,[8],8.41 µM (active)
same,AC50,[12],25 µM (active)
same,AC50,[16],28.5 µM (active)
COCCOC[C@H](CC1(C(=O)NC2CCC(C(=O)O)CC2)CCCC1)C(=O)Oc1ccc2c(c1)CCC2 (stereo partly specified),AC50,[10],5.45 µM (active)
same,outcome,[13],inactive
same,outcome,[11],inactive
Oc1ccc2c(c1)OC[C@@H](N1CCC(O)(c3ccc(F)cc3)CC1)[C@H]2O,outcome,[12],inactive
same,outcome,[13],inactive
same,outcome,[6],inactive
same,outcome,[9],inactive
same,outcome,[3],inactive
